# Screening results from PubChem.
# gsp agonist – gsp mutant agonism; gsp mutant cells, cAMP HTRF, 30 min; Potency, µM (series often up to 76.9 µM), without a hit: at the top dose activation (cAMP increase), hits mostly activators; hit rate 0.13% among 340,000; AID 624287; active = well fitted activation curve with a large enough effect; inconclusive = small, poorly fitted or top-dose-only effect, or another doubt; inactive = no such curve, though single readings can be large or run the other way; cell line not stated here;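 note: phosphodiesterase inhibitor Ro 20-1724 added with compounds to block cAMP breakdown; potency is the fitted concentration of half-maximal effect; nearly all actives have a fitted effect of over 60% in size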
#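 Cells stably selected in G418 were plated at 2000/well, grown 16-24 hr, then given compounds in DMSO with the PDE inhibitor […] (300 uM solution added) for 30 min at 37C; cAMP was read by HTRF.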
# MmCpn inh – M. maripaludis TRiC chaperonin inhibition; purified Mm-Cpn ATPase, ADP Transcreener TR-FRET; Potency, µM (doses to about 76.9 µM), inactives show at the top dose activity, negative = inhibition, hits mostly inhibitors; hit rate 0.031% among 330,000; note: potency is the fitted concentration of half-maximal effect; % is set by controls: 0 for no effect and ±100 for the full control effect; nearly all actives have a fitted effect of over 80% in size
#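 ATP (10 uM final) was added to archaeal chaperonin (25 nM final) after 10 min exposure to test compound at 37°C; after 30 min further incubation, ADP was detected by competitive TR-FRET.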
# gsp antagonist – antagonists of gsp mutant (McCune-Albright syndrome). Potency, µM (titrated, usually from 76.9 µM), for the others: top-dose activity change, negative = inhibition, usual class: inhibitors. gsp-mutant cells, cAMP HTRF, 30 min. hit rate 0.4% among 340,000; calls by dose curve; cell line not stated here;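 note: intracellular cAMP measured with PDE inhibitor Ro 20-1724 present during compound exposure; potency is the fitted concentration of half-maximal effect; % is set by controls: 0 for no effect and ±100 for the full control effect; nearly all actives have a fitted effect of over 65% in size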
#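 HTRF cAMP read-out (cAMP-d2 plus anti-cAMP antibody-K in lysis buffer, 30 min RT). Before lysis, cells are exposed to compounds with […] for 30 min at 37C in DPBS containing Ca/Mg, BSA and Tween 20.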
# RXFP1 ag – agonists of human relaxin receptor RXFP1. Q9HBX9. HEK293T-RXFP1 cAMP TR-FRET, 30 min; response scale: percent of porcine relaxin response, buffer zero. Potency, µM (top dose mostly 57.5 µM), for inactives: top-dose activation, hits mostly activators. hit rate 0.3% among 370,000; note: potency is the fitted concentration of half-maximal effect; % is set by controls: 0 for no effect and ±100 for the full control effect; nearly all actives have a fitted effect of over 60% in size
# Target sequence (Q9HBX9 whole entry, looked up): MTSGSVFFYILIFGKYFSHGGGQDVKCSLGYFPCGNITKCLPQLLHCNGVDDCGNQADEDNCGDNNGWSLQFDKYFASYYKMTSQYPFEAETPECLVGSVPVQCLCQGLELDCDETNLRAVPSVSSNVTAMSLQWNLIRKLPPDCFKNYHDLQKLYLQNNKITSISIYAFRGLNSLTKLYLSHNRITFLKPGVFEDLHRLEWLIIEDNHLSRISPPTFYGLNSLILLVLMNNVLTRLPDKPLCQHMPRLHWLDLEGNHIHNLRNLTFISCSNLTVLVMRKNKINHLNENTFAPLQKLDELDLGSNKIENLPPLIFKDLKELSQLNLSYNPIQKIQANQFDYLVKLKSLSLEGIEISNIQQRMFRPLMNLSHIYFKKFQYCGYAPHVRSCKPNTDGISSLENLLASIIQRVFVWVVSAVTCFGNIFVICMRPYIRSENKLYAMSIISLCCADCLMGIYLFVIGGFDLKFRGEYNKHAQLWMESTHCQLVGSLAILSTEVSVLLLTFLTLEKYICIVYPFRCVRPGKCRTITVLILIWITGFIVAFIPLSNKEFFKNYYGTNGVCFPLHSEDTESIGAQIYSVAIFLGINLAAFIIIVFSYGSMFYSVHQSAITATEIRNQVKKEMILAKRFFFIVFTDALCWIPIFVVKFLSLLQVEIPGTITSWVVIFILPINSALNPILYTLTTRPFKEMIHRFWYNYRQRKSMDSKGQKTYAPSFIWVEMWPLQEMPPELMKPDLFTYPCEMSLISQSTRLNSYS
#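 cAMP rise read by TR-FRET after 30 min, 37C compound exposure (up to 58 uM) in RXFP1-transfected HEK293 cells with Ro 20174 present. EC50 from Hill-equation fits, with 29 nM porcine relaxin as 100% and buffer as basal.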
# RXFP1 antag – blocks the human relaxin receptor RXFP1; Q9HBX9; HEK293-RXFP1, relaxin-stimulated cAMP HTRF, 30 min; stronger effect = lower value; activity change, negative = inhibition, % at 57.5 µM; hit rate 0.59% among 350,000;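 active = activity change of -60% or lower, but not beyond a set lower limit; inconclusive = change between -60% and -40%, or beyond the set limit; inactive = change above -40%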; note: % is set by controls: 0 for no effect and ±100 for the full control effect
# CCT chaperon mod – modulators of cytosolic chaperonin (CCT/TRiC) activity; purified chaperonin ATPase assay, HTRF ADP detection, 30 min; activity change, % (no concentration beside the values), hits read low; hit rate 0.3% among 360,000; in the data active = activity change below about -30%; note: % is set by controls: 0 for no effect and ±100 for the full control effect
#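 TRiC (40 or 20 nM final, by batch activity) in 30 mM Tris pH 7.4, 100 mM KCl, 5 mM MgCl2, 1 mM DTT was treated with compound at 76 uM single dose, then 10 uM ATP, 30 min at 37 °C. ADP was read by HTRF Transcreener.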
# * marks the source's active call; other numbers are inactive results; ? = inconclusive; / = not tested or not shown; ! = a repeat was not active; [ ] = remark or other dose. Sampled rows, rich in hits. Any-hit rate of the full collection: about 1.2%. Unless noted, calls come from the whole dose curve; as a rule, active = well fitted curve in the direction sought with a large enough effect; inconclusive = small, poorly fitted or top-dose-only effect, or another doubt; inactive = no such curve, though single readings can be large; an effect the other way counts as inactive or inconclusive.
SMILES,gsp agonist,MmCpn inh,gsp antagonist,RXFP1 ag,RXFP1 antag,CCT chaperon mod
CC1Oc2ccccc2C=C1/C=N/NC(=O)c1ccccc1 (stereo not given),-1%[15.4 µM],-2%,1%,-3%,-28,-45*
C=C1C(=O)C23C(O)C1CCC2C12CCCC(C)(COC(C)=O)C1C(O)C3(O)OC2 (stereo not given),-3%,/,-5%,/,-117*,-1
COc1ccc(CC(N)c2csc(Nc3cc(Oc4ccccc4)ncn3)n2)cc1 (stereo not given),/,/,/,/,/,-36*
CCC1Sc2ccc(S(=O)(=O)N3CCN(c4ccccc4)CC3)cc2NC1=O (stereo not given),?,0%,-20%,0%,-67*,-2
COc1cccc(-n2c(-c3ccccc3)c[nH]c2=S)c1,?,-1%,-17%,-1%,-79*,2
O=C(Nc1ccc(S(=O)(=O)NC2=NCCCCC2)cc1)c1ccc(Cl)c([N+](=O)[O-])c1,-8%,2%,-11%,/,0,0
CSCC(=O)N1CCCC(CNC(=O)c2ccccc2Cl)C1 (stereo not given),?,-4%,3%,0%,1,2
CN(CC(=O)Nc1nc2ccccc2s1)S(=O)(=O)c1ccc(Br)cc1,-10%,2%,40µM*,-6%,-35,-2
COC(=O)C1CCN(c2nc3ccccc3nc2C(C#N)C(=O)OCC(C)C)CC1 (stereo not given),?,0%,-6%,4%,3,-40*
COc1ccc(C(=O)Nc2cccc(-c3cn4ccsc4n3)c2)c(OC)c1,/,/,/,0%,4,/
COc1ccc(-c2cc(C(F)(F)F)n3nc(C(=O)Nc4sc5c(c4C#N)CCC(C)C5)cc3n2)cc1OC (stereo not given),/,/,/,-2%,-4,/
O=C1/C(=C/c2ccc(O)cc2)SC(=S)N1CC1CCCO1 (stereo not given),?,2%,0%,-1%,-73*,-1
Cc1ccc(-n2c(=O)c3ccc(C(=O)NCc4ccco4)cc3n(Cc3ccc(Cl)cc3)c2=O)cc1,/,/,/,5%,-34,/
Cc1cc(Cl)ccc1NC(=O)CN1C(=O)COc2ccc(S(=O)(=O)Nc3ccccc3)cc21,/,/,/,3%,/,/
CCOC(=O)c1cnc2c(OC)cccc2c1Nc1cccc(O)c1,/,/,/,-1%,/,/
CCC(NS(=O)(=O)c1cn(C)nc1C)c1ccccc1 (stereo not given),-9%[15.4 µM],3%,-5%,2%,0,-31*
CNc1ccc(/C=C(\C#N)C(=O)Nc2ccccn2)cc1[N+](=O)[O-],56%[15.4 µM],-5%,6%,18µM*,19,1
COc1ccccc1NS(=O)(=O)c1cccc(NC(=O)Nc2ccccc2)c1,-4%,-2%,?,-1%,/,1
O=C(CSc1nc2c([nH]c3ccccc32)c(=O)n1-c1ccccc1F)Nc1cccc(C(F)(F)F)c1,/,/,/,0%,/,/
CN(C)c1ccc(/C=C/c2ccc3ccccc3n2)cc1,?,-6%,1%,?,9,-2
O=C(O)CCSc1ccc2ccccc2n1,?,-10%,25%,18µM*,23,0
O=C(O)C1CC(=O)N(Cc2ccc3c(c2)OCO3)C1 (stereo not given),1%,1%,9%,1%,-6,-3
O=C(Cn1c(=O)n(Cc2ccc3c(c2)OCO3)c(=O)c2ccc(C(=O)NC3CCCCC3)cc21)Nc1ccccc1F,/,/,/,8%,-1,/
COC(=O)c1ccccc1S(=O)(=O)Oc1ccc(-c2ccc(C(=O)O)cc2)cc1,2%[15.4 µM],3%,28µM*,-1%,-7,3
CCOC(=O)CC(=O)CSc1ncnc2c1oc1ccccc12,?,-19%,?,0.79µM*,25,-5
CCc1nc2sc3c(c2c(=S)[nH]1)CC(C)(C)OC3,?,0%,-6%,20%,-66*,-15
COc1ccc(OC)c(-n2c(SCC(=O)Nc3cccc(S(N)(=O)=O)c3)nc3ccccc3c2=O)c1,-14%[15.4 µM],-7%,13%,0%,-6,-40*
O=C(c1cccn1-c1nnc(N2CCCCC2)s1)N1CCN(c2ccc(Cl)cc2)CC1,/,/,/,0%,?,/
COc1ccc(NC2c3ncccc3C(=O)N2Cc2ccccc2)c(OC)c1 (stereo not given),-6%,-12%,-12%,-2%,1,-4
